Test results: PubChem BioAssay (NCI)
Compounds without any hit were thinned out: in the full panel of roughly 83,000, 20% have a hit.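 Treatment: one concentration, 48 hours, 96-well format. Scoring: percent growth, with anything below 10 considered active.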 Values without a mark were called inactive. The source made the active and inactive calls.

What was measured:
Assay in all cases: NCI-60 one-dose screen, 48 h (100 = growth as untreated, 0 = no growth, -100 = all killed)
SK-MEL-2 melanoma = details: 10 µM unless noted
EKVX NSCLC = details: 10 µM unless noted
SN12C renal = details: 10 µM unless noted
UO-31 renal = details: 10 µM unless noted
TK-10 renal = details: 10 µM unless noted
ACHN renal = details: 10 µM unless noted
CAKI-1 renal = details: 10 µM unless noted
A498 renal = details: 10 µM unless noted
CCRF-CEM leukemia = details: 10 µM unless noted
MOLT-4 leukemia = details: 10 µM unless noted
SR leukemia = details: 10 µM unless noted
RPMI-8226 leukemia = details: 10 µM unless noted
OVCAR-8 ovarian = details: 10 µM unless noted
OVCAR-5 ovarian = details: 10 µM unless noted
SK-OV-3 ovarian = details: 10 µM unless noted
IGROV1 ovarian = details: 10 µM unless noted
HS 578T breast = details: 10 µM unless noted
NCI/ADR-RES ovarian = details: 10 µM unless noted
OVCAR-3 ovarian = details: 10 µM unless noted
OVCAR-4 ovarian = details: 10 µM

| SMILES | growth (SK-MEL-2 melanoma) | growth (EKVX NSCLC) | growth (SN12C renal) | growth (UO-31 renal) | growth (TK-10 renal) | growth (ACHN renal) | growth (CAKI-1 renal) | growth (A498 renal) | growth (CCRF-CEM leukemia) | growth (MOLT-4 leukemia) | growth (SR leukemia) | growth (RPMI-8226 leukemia) | growth (OVCAR-8 ovarian) | growth (OVCAR-5 ovarian) | growth (SK-OV-3 ovarian) | growth (IGROV1 ovarian) | growth (HS 578T breast) | growth (NCI/ADR-RES ovarian) | growth (OVCAR-3 ovarian) [%] | growth (OVCAR-4 ovarian) [%] |
| --- | --- | --- | --- | --- | --- | --- | --- | --- | --- | --- | --- | --- | --- | --- | --- | --- | --- | --- | --- | --- |
| CC(C)=CC/C=C(/C)[C@H]1CC[C@]2(C)[C@@H]1CC[C@@H]1[C@@]3(C)CCC(=O)NC(C)(C)[C@@H]3CC[C@]12C | 3.93% [100 µM] (active) | 29.7% [100 µM] | -81.2% [100 µM] (active) | -98.7% [100 µM] (active) | 3.59% [100 µM] (active) | -63.5% [100 µM] (active) | 6.46% [100 µM] (active) | -16.4% [100 µM] (active) | -9.45% [100 µM] (active) | -14.3% [100 µM] (active) | 12.3% [100 µM] | -31.4% [100 µM] (active) | 0.344% [100 µM] (active) | 9.08% [100 µM] (active) | 38.6% [100 µM] | -67.6% [100 µM] (active) | -17.7% [100 µM] (active) | 13% [100 µM] | – | – |
| O=C(N/N=C\c1cc(Cl)ccc1O)N/N=C/c1cc(Cl)ccc1O | 70.6% | 69.4% | 66.8% | 17.3% | 55.4% | 27.5% | 60.2% | 80.3% | 27.4% | 43.2% | 35.4% | 29.4% | 43.4% | 75.6% | 73.7% | 49.1% | 34.6% | 16% | 10.2 | – |
| Nn1c(Nc2ccc(S(=O)(=O)Nc3ncccn3)cc2)nnc(/C=C/c2c(O)ccc3ccccc23)c1=O | 89.2% | 90.9% | 96.8% | 58.6% | 120% | 91.9% | 98.4% | 93.2% | 79.3% | 70.7% | 89.7% | 72.4% | 93.4% | – | 84.2% | 82.9% | 94.9% | 94.6% | 80.1 | 75.8 |
